Activity calls are given as the source filed them. Unless noted, the rule behind the calls is not given here.
Tests used:
[1] = kinase inhibitors against Plasmodium liver-stage infection, cell-based, known kinase inhibitor set, luminescence, hepatoma host viability (AID 624392); conditions: Plasmodium liver stage in hepatoma cells, luciferase luminescence, concentration not given here; liver cell % of control: measured here: host liver cell viability; parasite % of control: stronger effect = lower value;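 note: infected cells incubated roughly two days before readout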
[2] = modulators of glucocorticoid suppression of NF-kB, cell-based, luciferase, IL-1B stimulus, dexamethasone (AID 624486); conditions: NF-kB luciferase reporter, IL-1B + dexamethasone, luminescence; percent of negative control (+Dex): actives lie on both sides, concentration not given here; z-score: measured here: IL-1B alone, no Dex;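 for percent of negative control (+Dex): 100% = mean signal of vehicle control wells on the plate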
[3] = kinase inhibitors altering Pseudomonas killing of worms, whole organism (AID 651566);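 note: tested at 14 µM; sign flipped so higher z means a lower ratio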; conditions: C. elegans killed by P. aeruginosa, survival ratio
[4] = activators of macrophage pro-inflammatory response, cell-based, murine, luminescence (AID 652131); conditions: murine macrophage pro-inflammatory reporter, stronger effect = higher value
[5] = biological target: Cellular tumor antigen p53 (Homo sapiens) (UniProt P04637); assay: kinase inhibitors altering GFP-p53 stability in HPV16-positive cells, imaging, known kinase inhibitor set, EGFP/DsRed ratio (AID 1053116); conditions: stronger effect = higher value; EGFP object count: measured here: GFP-p53 positive objects count;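 note: cells exposed to compounds for 24 h at 37 °C before reading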
[6] = IRF3 reporter activation in THP-1 macrophages, cell-based, PMA-stimulated THP-1, luminescence (AID 1053176); conditions: PMA-differentiated THP-1, IRF3 reporter luminescence; stronger effect = higher value
[7] = survival rescue of mitochondrial mutant cells in low glucose, primary screen, MELAS cybrids, Rieske KO mouse fibroblasts, CellTiter-Glo (AID 1508586;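 active = mean z-score across replicates of 1.96 or higher in either the MELAS or the Rieske mutant cell line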;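 note: z relative to plate mean and SD of compound and empty wells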)
[8] = MELAS cybrid survival, CellTiter-Glo 48 h, stronger effect = higher value
[9] = Rieske KO mouse fibroblast survival, CellTiter-Glo 72 h

Chain of Cellular tumor antigen p53 (Homo sapiens) (P04637 whole entry, looked up): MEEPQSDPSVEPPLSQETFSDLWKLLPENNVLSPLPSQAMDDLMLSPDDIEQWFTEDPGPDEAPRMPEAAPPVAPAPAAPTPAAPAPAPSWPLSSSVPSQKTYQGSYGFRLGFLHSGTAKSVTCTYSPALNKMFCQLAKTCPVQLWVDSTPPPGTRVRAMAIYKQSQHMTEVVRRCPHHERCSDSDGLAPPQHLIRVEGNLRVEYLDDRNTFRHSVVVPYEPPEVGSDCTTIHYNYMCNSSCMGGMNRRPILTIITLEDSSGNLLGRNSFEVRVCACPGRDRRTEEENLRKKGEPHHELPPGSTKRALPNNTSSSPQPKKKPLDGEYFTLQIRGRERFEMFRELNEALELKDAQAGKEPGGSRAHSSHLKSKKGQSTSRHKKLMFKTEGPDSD

Row | SMILES | liver cell % of control [1] | parasite % of control [1] | percent of negative control (+Dex) [2] | z-score [2] | z-score [3] | z-score [4] | EGFP object count [5] | EGFP/DsRed ratio [5] | fraction signal [6] | z-score [7, 8] | z-score [7, 9]
1 | CCc1nn2ncccc2c1-c1ccnc(NC2CC2)n1 | 131% | 61.2% (inactive) | 102% (inactive) | -0.225 | 0.555 (inactive) | -0.174 (inactive) | 3.5 | 0.117 (inactive) | 0.007 (inactive) | -0.448 (inactive) | -0.208
2 | COc1cccc(-n2ncc3c(N/N=C/c4cccc(F)c4)ncnc32)c1 | 106% | 81% (inactive) | 93.5% (inactive) | 0.615 | -0.05 (inactive) | -0.183 (inactive) | 5 | 0.0775 (inactive) | 0.0035 (inactive) | 1.45 (inactive) | -0.242
3 | COc1ccc2cc(-c3c(-c4ccncc4)nc(-c4ccc(S(C)(=O)=O)cc4C)n3C)ccc2c1 | 118% | 101% (inactive) | 99% (inactive) | 0.22 | 1.57 (inactive) | -0.298 (inactive) | 1.5 | 0.0486 (inactive) | 0.0025 (inactive) | -0.409 (inactive) | -0.281
4 | NS(=O)(=O)c1cccc(NC2CC(c3ccc(F)cc3)NN2)c1 (centres undefined) | 86.1% | 117% (inactive) | 92.5% (inactive) | 0.55 | 0.39 (inactive) | 4.5 (inactive) | 7.5 | 0.474 (inactive) | -0.0055 (inactive) | 1.38 (inactive) | -0.322
5 | COC1CCC2NC3C4NC5CCC(OC)CC5C4C4C(=O)NC(=O)C4C3C2C1 (centres undefined) | 93.4% | 178% (inactive) | 106% (inactive) | 1.79 | 0.155 (inactive) | -0.67 (inactive) | 3 | 0.0486 (inactive) | -0.005 (inactive) | -0.302 (inactive) | 0.67
6 | COc1cc(N2CCN(C(C)C)CC2)ccc1Nc1nc(Nc2ccc(F)cc2C(=O)NC[C@@H](O)CO)c2cc[nH]c2n1 | 85% | 330% (inactive) | 103% (inactive) | 0 | -0.875 (inactive) | -0.151 (inactive) | 3.5 | 0.273 (inactive) | 0 (inactive) | -0.811 (inactive) | 0.239
7 | CN1CCN(C(=O)c2ccc(NC(=O)Nc3ccc(N(C)c4ccnc(Nc5ccc(CS(C)(=O)=O)cc5)n4)cc3)cc2)CC1 | 86.4% | 77.1% (inactive) | 85.5% (inactive) | -0.585 | 0.175 (inactive) | 4.5 (inactive) | 2 | 0.13 (inactive) | -0.0115 (inactive) | 0.142 (inactive) | 0.134
8 | O=C1NC(=O)C(c2cccc(Cl)c2)=C1Nc1ccc(O)c(Cl)c1 | 112% | 102% (inactive) | 93% (inactive) | 0.42 | -0.775 (inactive) | 0.127 (inactive) | 5 | 0.0621 (inactive) | -0.0075 (inactive) | -1.05 (inactive) | -0.373
9 | COc1cccc(-n2ncc3c(N/N=C/c4ccc(F)cc4)ncnc32)c1 | 104% | 96.2% (inactive) | 93.5% (inactive) | 0.76 | -1.12 (inactive) | -0.343 (inactive) | 9 | 0.197 (inactive) | -0.0025 (inactive) | 1.48 (inactive) | -0.0554
10 | COc1cc(/C=N/Nc2ncnc3c2cnn3C(C)C)ccc1O | 128% | 63.2% (inactive) | 92.5% (inactive) | 0.145 | -0.5 (inactive) | -0.511 (inactive) | 6.5 | 0.127 (inactive) | -0.006 (inactive) | -1.18 (inactive) | 1.02
11 | Fc1ccc(-c2c(-c3ccncc3)nc3n2CCS3)cc1 | 113% | 89.2% (inactive) | 40% (active) | -5.96 | -1.12 (inactive) | 1.33 (inactive) | 1.5 | 0.0335 (inactive) | -0.0075 (inactive) | -0.499 (inactive) | -0.254
12 | NS(=O)(=O)c1ccc(Nc2ncc(-c3ccccc3)o2)cc1 | 108% | 123% (inactive) | 117% (inactive) | 0.745 | -0.98 (inactive) | 0.209 (inactive) | 3.5 | 0.0759 (inactive) | -0.0035 (inactive) | 1.06 (inactive) | -0.0466
13 | COc1cc(/C=N/Nc2ncnc3c2cnn3-c2ccccc2)ccc1O | 108% | 61% (inactive) | 92% (inactive) | 0.145 | 0.145 (inactive) | -0.075 (inactive) | 4.5 | 0.778 (inactive) | -0.007 (inactive) | 1.22 (inactive) | 0.165
14 | Nc1nc(-c2ccc(F)cc2)c(-c2ccc3ncccc3n2)s1 | 158% | 131% (inactive) | 85.5% (inactive) | 0.965 | -0.035 (inactive) | -0.162 (inactive) | 6 | 0.152 (inactive) | -0.002 (inactive) | 0.38 (inactive) | 0.128
